biological target: NF-kB p50/p50 homodimer (Homo sapiens, UniProt P19838 P19838:1-433); experiment: EMSA; Table 3 gives 92 for PO; conditions: protein: extract; tags: nuclear extract of LPS-stimulated THP-1 cells; chain copies: 2 stated; dsDNA, one strand shown
Excerpt: The EMSA assay was employed to characterize oligonucleotide decoys for the NF-κB transcription factor. […] Using the above modified oligonucleotides to compete for binding for the above-mentioned NF-κB family members, it was possible to compare the binding affinity of these oligonucleotides against the high affinity radiolabeled probe and each other. This assay has also enabled the design of a decoy which selectively binds particular members of the NF-κB family. By using increasing concentrations of various oligonucleotides, it was observed that, by deleting or changing targeted residues in the binding site, it was possible to specifically decrease the binding of the decoy molecule to p50/p50 homodimers, while retaining the affinity for p65/p50 and cRel/p50 heterodimers.
The NF-κB gel shift assays (EMSA) were performed as follows. A double-stranded oligonucleotide containing a consensus NF-κB binding site (5′ […].GGC 3′) (SEQ ID NO: 26) was end-labeled with γ³²P-ATP using T4 Polynucleotide Kinase (Promega). […] The dried gels were imaged and quantitated using a Typhoon 8600 Phosphorlmager (Amersham) and ImageQuant software. […]

NF-kB p50/p50 homodimer, sequence (P19838 1-433, one chain of several): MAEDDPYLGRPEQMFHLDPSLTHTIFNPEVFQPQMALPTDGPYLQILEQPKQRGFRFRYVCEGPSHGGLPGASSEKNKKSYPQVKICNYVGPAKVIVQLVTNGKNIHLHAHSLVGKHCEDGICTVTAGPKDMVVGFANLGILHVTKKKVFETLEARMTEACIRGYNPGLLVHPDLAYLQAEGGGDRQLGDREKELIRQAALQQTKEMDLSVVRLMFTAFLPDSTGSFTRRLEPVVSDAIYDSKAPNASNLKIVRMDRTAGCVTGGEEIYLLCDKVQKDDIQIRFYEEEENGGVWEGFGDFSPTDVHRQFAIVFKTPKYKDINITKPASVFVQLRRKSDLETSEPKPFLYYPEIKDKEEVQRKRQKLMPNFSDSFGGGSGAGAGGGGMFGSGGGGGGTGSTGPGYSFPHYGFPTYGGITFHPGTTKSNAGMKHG

Sequence | IC50 [fold molar excess]
AGTTGAGGACTTTCCAGGC | 96
